# Test results from PubChem BioAssay (NCATS).
# Results filed as inconclusive are left out. Unmarked numbers belong to inactive results. Activity calls are given as the source filed them. The call rests on the fitted dose curve; in most records, active means well fitted inhibition curve with a large enough effect; inconclusive means small, poorly fitted or top-dose-only effect; inactive means no such curve, though single readings can be large or run the other way.
# Molecular target: Cytochrome P450 3A7 (Homo sapiens) (UniProt P24462)
# Test: Cytochrome P450 family 3 subfamily A member 7 (CYP3A7) small molecule antagonists: luciferase biochemical qHTS assay (AID 1963596); further: nearly all actives have a fitted effect of over 40% in size
# Details: P450-Glo CYP3A7 enzyme luminescence, 1 h; series mostly up to 57.4 µM; activity change, negative = inhibition: at the top concentration
# Outline: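 Enzyme-substrate mix + cpd (DMSO), 10 min RT; + NADPH regen system, 1 h RT; + luciferin detection reagent, 20 min RT; luminescence read. Proluciferin substrate, P450-Glo format, 1536-well qHTS.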
# On the % scale 0 is the no-effect control and ±100 the full control effect; potency means the concentration at half of the fitted maximal effect.
# Chain of Cytochrome P450 3A7 (Homo sapiens) (P24462 whole entry, looked up): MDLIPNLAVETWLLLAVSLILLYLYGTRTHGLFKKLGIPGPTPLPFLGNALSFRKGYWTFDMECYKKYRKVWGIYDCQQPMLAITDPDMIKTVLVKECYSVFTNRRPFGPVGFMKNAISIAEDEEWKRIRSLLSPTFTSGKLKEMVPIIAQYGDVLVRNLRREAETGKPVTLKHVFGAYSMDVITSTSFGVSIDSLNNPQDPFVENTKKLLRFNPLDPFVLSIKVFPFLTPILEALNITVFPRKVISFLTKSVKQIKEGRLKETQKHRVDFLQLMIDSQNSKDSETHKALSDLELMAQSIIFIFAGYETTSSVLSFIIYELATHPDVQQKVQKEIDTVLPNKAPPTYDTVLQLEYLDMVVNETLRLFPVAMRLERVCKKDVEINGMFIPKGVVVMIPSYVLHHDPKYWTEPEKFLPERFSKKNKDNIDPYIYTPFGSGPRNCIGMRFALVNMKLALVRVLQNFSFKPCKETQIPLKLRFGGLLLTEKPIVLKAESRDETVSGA
Structure (SMILES),"activity change, negative = inhibition [%]",Potency
CN[C@H](CC(C)C)C(=O)N[C@H]1C(=O)N[C@@H](CC(N)=O)C(=O)N[C@H]2C(=O)N[C@H]3C(=O)N[C@H](C(=O)N[C@H](C(=O)O)c4cc(O)cc(O)c4-c4cc3ccc4O)[C@H](O)c3ccc(c(Cl)c3)Oc3cc2cc(c3O[C@@H]2OC(CO)[C@@H](O)[C@H](O)[C@@H]2O[C@H]2C[C@](C)(N)[C@H](O)[C@H](C)O2)Oc2ccc(cc2Cl)[C@H]1O (some centres undefined),-5.92,–
CC(C)OC(=O)N1CCC(Oc2ncnc3c2cnn3-c2ccc(S(C)(=O)=O)cc2F)CC1,-17.1,–
O=c1[nH]ccc2cc(OC3CCNCC3)ccc12,0,–
C[N+]1(CCCCC[N+]2(C)CCCC2)CCCC1,-7.69,–
Cc1cc(N)c2cc(NC(=O)Nc3ccc4nc(C)cc(N)c4c3)ccc2n1,6.52,–
O=C(Nc1ccc(Cl)c(Cl)c1)C1CC1,42.6,–
CC(NC(=O)C(=O)Nc1c2c(nn1-c1ccccc1)CSC2)c1ccccc1 (centres undefined),-17.8,–
COc1ccc(NC(=O)CSc2nc(-c3cccs3)cc(C(F)(F)F)n2)cc1OC,9.64,–
Cc1cc(NC(=O)Nc2ccc(F)c(F)c2)n(-c2ccccc2)n1,-28.5,–
COc1cc(F)c(C(C)C)cc1-c1ccc(C(F)(F)F)cc1CN1C(=O)OC(c2cc(C(F)(F)F)cc(C(F)(F)F)c2)C1C (centres undefined),-21.6,–
COc1ccc(CNC(=O)Nc2ccc3c(c2)N(C)C(=O)c2ccccc2S3)cc1OC,0,–
CCOc1ccc(CNC(=O)Cn2c(=O)c3cccn3c3ccc(F)cc32)cc1,–,425 nM (active)
O=C(OC(C(F)(F)F)C(F)(F)F)N1CCN(Cc2cccc(Oc3ccccc3)c2)CC1,-14.5,–
C=CCNCCCCCC[N+](C)(C)C,3.31,–
NCC1OC(OC2C(N)CC(N)C(OC3OC(CO)C(O)C(N)C3O)C2O)C(N)CC1O (centres undefined),12.2,–
COC(=O)c1ccccc1O,-3.03,–
CN(C)CCOC(c1ccc(Cl)cc1)c1ccccn1 (centres undefined),-18.6,–
CCCCCCCCCCCCCCCCCC[N+](C)(C)CCC[Si](OC)(OC)OC,-7.83,–
OC[C@H]1O[C@@H]2O[C@H]3[C@H](O)[C@@H](O)[C@@H](O[C@H]4[C@H](O)[C@@H](O)[C@@H](O[C@H]5[C@H](O)[C@@H](O)[C@@H](O[C@H]6[C@H](O)[C@@H](O)[C@@H](O[C@H]7[C@H](O)[C@@H](O)[C@@H](O[C@H]1[C@H](O)[C@@H]2O)O[C@@H]7CO)O[C@@H]6CO)O[C@@H]5CO)O[C@@H]4CO)O[C@@H]3CO,0.893,–
CC(C)(C)NS(=O)(=O)c1cncc(-c2cc(F)c3nc(N)nn3c2)c1,-0.305,–

Structure (SMILES),"activity change, negative = inhibition [%]",Potency
Cc1c(C)n(CCN(C)C)c2ccc(C(=O)OCCN(C)C)cc12,-0.197,–
C=CC1=C(C(=O)O)N2C(=O)[C@@H](NC(=O)/C(=N\OCC(=O)O)c3csc(N)n3)[C@H]2SC1,-25.7,–
C[C@@H](C(=O)O)c1ccc(-c2ccccc2)c(F)c1,5.93,–
CC1(C)CC1C(=O)NC(=CCCCCSCC(N)C(=O)O)C(=O)O (centres undefined),-6.35,–
Cc1nc(C)c(-c2ccc(C3CCC(CC(=O)O)CC3)cc2)nc1C(N)=O (centres undefined),0.244,–
COCC(=O)N1CCc2cc(-c3csc(NC(=O)c4cc(OC)cc(OC)c4)n3)ccc21,-13,–
COc1cc(Cc2cnc(N)nc2N)c(C(C)C)cc1OC,12.7,–
C[C@H](NCCc1ccc(O)cc1)[C@H](O)c1ccc(O)cc1,-26.9,–
CNC(=O)COC(=O)N1CCC(CCc2ccc(Cl)cc2)CC1,12.7,–
CCc1ccccc1OC[C@@H](O)CN[C@H]1CCCc2ccccc21,0,–
O=C1CCC(=O)N1CO,-1.52,–
Cc1ccc(Cn2c(SCc3ccc(C(=O)N4CCCCCC4)cc3)nc3ccncc32)cc1,4.01,–
O=C(O)Cc1cn(-c2ccccc2)nc1-c1ccc(Cl)cc1,-3.33,–
O=C(CSc1nc(-c2ccc(F)cc2)nc2c1Cc1ccccc1O2)Nc1cccc(C(=O)O)c1,-24,–
CC(C)(C)NCCCNC(=O)c1cccc(Br)c1,-0.932,–
O=C(CO)[C@@H](O)[C@H](O)[C@@H](O)C(=O)O,6.17,–
CCOC(=O)N1c2ccc(C(F)(F)F)cc2C(N(Cc2cc(C(F)(F)F)cc(C(F)(F)F)c2)C(=O)OC)CC1CC (centres undefined),-13.2,–
CCCc1ccc(C(=O)O)cc1,-0.15,–
Cc1ccc(-n2nc3c(N4CCCC(C(=O)NCc5ccccc5C)C4)nnc(C)c3c2C)cc1 (centres undefined),–,756 nM (active)
